D3 antag – D3 dopamine receptor (human) antagonism; D3R cells, DiscoveRx beta-arrestin luminescence, antagonist mode; active compounds read low; AID 652054; 360,000 tested, 2.5% active; P35462; max response, negative = inhibition, %; in the data active = max response below about -50%; inconclusive = no clear call, values can overlap the other calls; also: % is scaled to controls: 0 for no effect and ±100 for the full control effect
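Cells plated overnight at 1500 cells/well, then exposed to library compounds with dopamine controls for 90 minutes at 37 degrees C. DiscoveRx reagent added for 30–60 minutes at room temperature; luminescence read, quantitative HTS format.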
DT40 TDP1 no CPT – qHTS for Inhibitors of human tyrosyl-DNA phosphodiesterase 1 (TDP1): qHTS in cells in absence of CPT. DT40 Tdp1-/- hTDP1 cells, no CPT, ATP luminescence, 48 h. Potency, µM (doses to about 46.2 µM), without a hit: at the top dose activity change, negative = growth inhibition, actives largely listed as inhibitors. 420,000 tested, 15% active; also: potency is read from the fitted curve at half-maximal effect; % is scaled to controls: 0 for no effect and ±100 for the full control effect; nearly all actives have a fitted effect of over 55% in size
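Compound effects on proliferation are scored in DT40 Tdp1-/-;hTDP1 cells in the absence of CPT. ATP levels (CellTiter-Glo luminescence) are recorded after a ≥48 hr, 37 °C incubation.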
ClpP mod – qHTS Assay for Activators of ClpP | purified B. subtilis ClpP, FRET peptide cleavage, 20 min | ATP-dependent Clp protease proteolytic subunit (Bacillus subtilis (strain 168)), P80244 | 340,000 tested, 1.9% active | Potency, µM (series often up to 57.5 µM), without a hit: top-dose activity change, negative = active; active = well fitted falling curve with a large enough effect; inconclusive = small, poorly fitted or top-dose-only effect; inactive = no such curve, though single readings can be large or run the other way; also: potency is read from the fitted curve at half-maximal effect; the source files actives as falling curves though it sought activators and does not explain the sign; nearly all actives have a fitted effect of over 65% in size
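Buffer: 100 mM Tris/HCl pH8, 100 mM KCl, 0.05% low protease BSA, 2.5% glycerol, 0.01% Tween-20. ClpP 10 microg/mL final; 20 min RT; delta FRET normalized to ADEP and DMSO controls.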
D3 ag – agonists of human D3 dopamine receptor; 410,000 tested, 0.58% active; AID 652048; max activation, %; P35462; D3R DiscoveRx beta-arrestin cells, luminescence, 90 min; in the data active = max activation above about 30%; also: 0% is about no effect
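Cells at 1500/well, incubated overnight, then treated with pinned compounds (dopamine as control) for 90 min at 37 degrees C. DiscoveRx reagent added for 30 - 60 minutes at room temperature; luminescence read.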
TDP1 cell CPT – DT40-hTDP1 cell growth loss with CPT; chicken DT40 Tdp1-/-;hTDP1 cells + 20 nM CPT, ATP luminescence, 48 h; Potency, µM (titrated, usually from 46.2 µM), for the others: top-dose activity change, negative = growth inhibition, actives largely listed as inhibitors; 420,000 tested, 12% active; also: potency is read from the fitted curve at half-maximal effect; % is scaled to controls: 0 for no effect and ±100 for the full control effect; nearly all actives have a fitted effect of over 55% in size
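Cell growth measured by CellTiter-Glo luminescence after a minimum 48 h, 37 C compound exposure with 20 nM CPT in Tdp1-knockout DT40 cells stably expressing hTDP1, seeded 400/well; qHTS titration format.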
IL-1B inflam inh – blocks inflammasome-driven IL-1 beta release | 360,000 tested, 4.7% active | AID 743279 | activity change, % at 57.5 µM | THP-1 LPS/ATP IL-1B secretion, AlphaLISA, 16 h; active compounds read low; in the data active = activity change below about -50%; inconclusive = mostly about -30% to -49%; also: % is scaled to controls: 0 for no effect and ±100 for the full control effect
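Secreted IL-1B measured by AlphaLISA bead assay after 16 h compound exposure of THP-1 cells; compounds (final up to 57.5 uM) added 1 h before LPS (250 ng/mL) and ATP (1.25 mM) stimulation; lower signal means less secretion.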
* = called active by the depositor. Shown are actives, neighbours in structure and some others; about 21% of the full set was active somewhere. Unless noted, calls follow the shape of the dose curve; as a rule, active = well fitted inhibition curve with a large enough effect; inconclusive = small, poorly fitted or top-dose-only effect; inactive = flat fitted curve, though single readings scatter.

How did CCOc1ccccc1N1CCN(C(=O)CCCc2nc3ccccc3s2)CC1 do in these assays?
D3 antag: -0.1; DT40 TDP1 no CPT: 16.4µM*; ClpP mod: -2.9%; D3 ag: -2.5; TDP1 cell CPT: inconclusive; IL-1B inflam inh: 5.4

Results for CCNC(=S)N/N=C(\C)c1cc2ccccc2o1 ?
D3 antag: -5.2; DT40 TDP1 no CPT: inconclusive; ClpP mod: -2.4%; D3 ag: 2.9; TDP1 cell CPT: inconclusive; IL-1B inflam inh: -51.6*

Results for COc1ccc(C(=O)C2CCCN(S(=O)(=O)N(C)C)C2)c(C)c1 (centres undefined) ?
D3 antag: 13.3; DT40 TDP1 no CPT: -15.9%; D3 ag: 3.9; TDP1 cell CPT: -1.3%; IL-1B inflam inh: 51.7

Results for CCOC(=O)C1(CCOc2ccccc2)CCN(Cc2ccc(C(=O)OC)cc2)CC1 ?
D3 antag: -59.8*; DT40 TDP1 no CPT: inconclusive; ClpP mod: -0.8%; D3 ag: -26.7; TDP1 cell CPT: inconclusive; IL-1B inflam inh: -0.1

How did O=C(Nc1ccc(Cl)cc1)c1ccc(S(=O)(=O)N2CCOCC2)cc1 do in these assays?
D3 antag: -7.0; DT40 TDP1 no CPT: inconclusive; D3 ag: 1.1; TDP1 cell CPT: inconclusive; IL-1B inflam inh: 7.3

What do the screens show for `COc1ccc(/C=C/C(=O)NCc2cccnc2)cc1`?
D3 antag: 1.5; DT40 TDP1 no CPT: -12.0%; ClpP mod: -4.9%; D3 ag: -0.9; TDP1 cell CPT: -1.3%; IL-1B inflam inh: 20.8

Results for COc1ccc(-c2ccc3c(c2)c(-c2cccs2)c(-c2cc(OC)cc(OC)c2)n3C)cc1 ?
D3 antag: -26.9; DT40 TDP1 no CPT: 23.1µM*; ClpP mod: 4.0%; D3 ag: 4.9; TDP1 cell CPT: inconclusive; IL-1B inflam inh: 11.4

What do the screens show for `COc1ccccc1C(=O)NC(CCSC)C(=O)NCC(c1ccco1)N(C)C` (centres undefined)?
D3 antag: -67.1*; DT40 TDP1 no CPT: -18.5%; ClpP mod: -4.7%; D3 ag: -5.6; TDP1 cell CPT: 0.1%; IL-1B inflam inh: 16.7

Results for CCC(C)(C(=O)NC1CCCCC1)N(Cc1ccco1)C(=O)c1ccc2c(c1)OCO2 (centres undefined) ?
D3 antag: inconclusive; DT40 TDP1 no CPT: 8.2µM*; ClpP mod: 2.3%; D3 ag: -0.7; TDP1 cell CPT: 11.6µM*; IL-1B inflam inh: 4.5

Results for CCc1nc2ccccc2c(C(=O)OCc2nnc(-c3ccccc3)o2)c1C ?
D3 antag: 27.9; DT40 TDP1 no CPT: inconclusive; ClpP mod: -4.4%; D3 ag: 2.0; TDP1 cell CPT: 18.4µM*; IL-1B inflam inh: 2.1

What do the screens show for `COc1ccccc1NC(=O)C(Cc1ccccc1)NS(=O)(=O)c1ccc2c(c1)c(=O)n(C)c(=O)n2C` (centres undefined)?
DT40 TDP1 no CPT: inconclusive; ClpP mod: -13.9%; D3 ag: -18.6; TDP1 cell CPT: 23.1µM*

Results for COc1ccc(NC(=S)NC(=O)/C=C/c2ccccc2)cc1 ?
D3 antag: 1.1; DT40 TDP1 no CPT: inconclusive; D3 ag: 3.0; TDP1 cell CPT: inconclusive; IL-1B inflam inh: -24.8

How did NC(=S)Nc1cccc(F)c1 do in these assays?
D3 antag: -15.2; DT40 TDP1 no CPT: -5.6%; ClpP mod: -2.4%; D3 ag: -17.8; TDP1 cell CPT: 5.1%; IL-1B inflam inh: 7.6

Results for CCc1nnc2c(Nc3cccc(F)c3)nc3ccc(C(=O)c4ccccc4)cc3n12 ?
DT40 TDP1 no CPT: 2.91µM*; ClpP mod: -2.0%; D3 ag: -9.7; TDP1 cell CPT: 6.51µM*

What do the screens show for `Cc1occc1C(=O)N/N=C/C1=C(N2CCOCC2)C(=C\c2ccc(Cl)cc2)/CC1`?
D3 antag: 16.5; DT40 TDP1 no CPT: 0.92µM*; ClpP mod: 1.6%; D3 ag: -2.6; TDP1 cell CPT: inconclusive; IL-1B inflam inh: 2.7

What do the screens show for `Cn1c(=O)c2c(nc(Sc3ncnn3CC(=O)NC3CCCCC3)n2C)n(C)c1=O`?
D3 antag: -14.1; DT40 TDP1 no CPT: -13.2%; ClpP mod: -1.2%; D3 ag: -9.3; TDP1 cell CPT: -11.9%; IL-1B inflam inh: 15.5

Results for CC(=O)NCCc1nc2ccccc2n1CCOc1cccc(C)c1 ?
D3 antag: -14.8; DT40 TDP1 no CPT: inconclusive; ClpP mod: 0.6%; D3 ag: -8.6; TDP1 cell CPT: inconclusive; IL-1B inflam inh: 4.5

What do the screens show for `CCOC(=O)/C=C1\CN(Cc2ccc(OC)cc2)S(=O)(=O)c2ccc(C(F)(F)F)cc21`?
DT40 TDP1 no CPT: 11.2µM*; ClpP mod: -0.9%; TDP1 cell CPT: 12.6µM*

How did COc1ccc(C(=O)c2cc(OC)c(OC)c(OC)c2)cc1OC do in these assays?
D3 antag: -15.5; DT40 TDP1 no CPT: 2.59µM*; ClpP mod: 0.8%; D3 ag: -3.8; TDP1 cell CPT: 4.61µM*; IL-1B inflam inh: 43.3

Results for CC(OC(=O)/C=C/c1ccc2ccccc2n1)C(=O)Nc1ccc(S(N)(=O)=O)cc1 (centres undefined) ?
D3 antag: -25.7; DT40 TDP1 no CPT: inconclusive; ClpP mod: 0.0%; D3 ag: -5.6; TDP1 cell CPT: -25.5%; IL-1B inflam inh: inconclusive

What do the screens show for `CCc1ccc2occ(CC(=O)Nc3c(C(=O)c4ccccc4)oc4ccccc34)c2c1`?
DT40 TDP1 no CPT: inconclusive; ClpP mod: 22.4µM*; D3 ag: -4.3; TDP1 cell CPT: -26.2%

What do the screens show for `Cc1cc(NC(=O)c2cc(-c3ccc(Br)cc3)on2)nn1Cc1ccc(Cl)cc1`?
DT40 TDP1 no CPT: -7.5%; ClpP mod: 1.7%; D3 ag: -7.2; TDP1 cell CPT: -23.4%

Results for CSc1nn(Cc2ccccc2C)c(NC(C)=O)c1S(=O)(=O)c1ccc(C)cc1 ?
DT40 TDP1 no CPT: 14.6µM*; ClpP mod: 1.7%; D3 ag: 6.3; TDP1 cell CPT: inconclusive

Results for CC1=C(C(=O)N2CCCCCC2)CC(CC(=O)NCCc2ccccn2)C(=O)N1CCC1=CCCCC1 (centres undefined) ?
DT40 TDP1 no CPT: inconclusive; ClpP mod: 2.7%; TDP1 cell CPT: inconclusive

How did NC(=O)c1ccccc1OCC(=O)N1CCC(Cc2ccccc2)CC1 do in these assays?
D3 antag: 14.8; DT40 TDP1 no CPT: 9.2µM*; ClpP mod: -4.7%; D3 ag: 11.4; TDP1 cell CPT: 7.31µM*; IL-1B inflam inh: -22.8

Source: PubChem BioAssay (National Center for Advancing Translational Sciences (NCATS))
